High-throughput results as filed in PubChem.
Sampled rows, rich in hits. Any-hit rate of the full collection: about 0.45%.
LGR2 inh: blocks bursicon-induced cAMP signaling via Drosophila LGR2 | HEK293 LGR2, CRE-luciferase, bursicon-stimulated, 4 h | inhibition, % at 9.99 µM | 0.35% of 380,000 active | AID 720647;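 active means drop in luminescence signal, shown as inhibition above about 50% in the replicate tests, limit read from the data, passing the limit was not always enough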;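 further: agonist challenge used bursicon conditioned medium at about half maximal strength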
NCOA3 inh: inhibitors of human steroid receptor coactivator 3 (SRC3); 0.17% of 360,000 active; inhibition, % at 3.6 µM; HEK293 GAL4-SRC3 luciferase reporter, luminescence;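 active means inhibition above a per-campaign cutoff, the mean of all compounds plus 3 SD, cut at about 60% in these data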;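 further: 0% = DMSO-treated cells and 100% = gossypol-treated cells at 36 µM; higher means less SRC3-driven luciferase light from the GAL4 reporter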
NCOA2 inhibitor: inhibits human steroid receptor coactivator 2. Q15596. HEK293 GAL4-SRC2 luciferase reporter, luminescence. inhibition, % at 9 µM. 0.17% of 370,000 active;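 active means inhibition above the mean inhibition of all tested compounds plus 3 SD, set per campaign, cut at about 52% in these data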;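 further: 0% = DMSO treated cells and 100% = cells given Gossypol at 36 µM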
NR5A2 inv ag: inverse agonists of human LRH-1 (NR5A2). 0.13% of 360,000 active. inhibition, % at 3.6 µM. HEK293T StAR-luciferase reporter, LRH-1 transfected, 24 h;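 active means inhibition above the mean inhibition of all tested compounds plus 3 SD, cut at about 73% in these data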;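 further: 0% = DMSO wells and 100% = reporter-only cells lacking LRH-1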
SRC1 inh: inhibitors of human steroid receptor coactivator 1 (SRC1) | HEK293 GAL4-SRC1 luciferase reporter, luminescence | AID 588354 | inhibition, % at 3.6 µM | 0.12% of 360,000 active | Q15788;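 active means inhibition above the campaign mean plus 3 SD, with each screening campaign given its own cutoff, cut at about 60% in these data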;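 further: 0% = DMSO treated cells and 100% = gossypol at 36 µM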
* = called active by the depositor; x = not tested or not shown; ! = not confirmed by another sample.

SMILES | LGR2 inh | NCOA3 inh | NCOA2 inhibitor | NR5A2 inv ag | SRC1 inh
C[C@@H]1CN([C@H](C)CO)C(=O)c2cc(NS(C)(=O)=O)ccc2O[C@@H]1CN(C)S(=O)(=O)c1ccccc1 | 14 | x | x | x | x
COc1ccc2[nH]c3c(N4CCc5ccccc5C4)ncnc3c2c1 | 79* | 1 | -48 | -15 | -55
O=C(C1CC1)N1C[C@@H]2N[C@H](C1)C2c1ccc(-c2ccccc2F)cc1 (stereo partly specified) | 88*! | x | x | x | x
COc1ccc(NC(=O)Nc2ccc3c(c2)C(=O)N([C@@H](C)CO)C[C@H](C)[C@H](CN(C)S(=O)(=O)c2ccc(F)cc2)OCCCC[C@@H](C)O3)cc1 | 14 | x | x | x | x
O=C(NCC[C@@H]1CC[C@H](NC(=O)C2CCCC2)[C@@H](CO)O1)c1cc(Cl)cc(Cl)c1 | 11 | x | x | x | x
COCCN(C(=O)CCC(=O)Nc1nccs1)C(C(=O)NC(C)(C)C)c1ccc(F)cc1 (stereo unspecified) | 6 | 1 | -10 | -2 | 15
NS(=O)(=O)c1ccc(Nc2nc(-c3cccc([N+](=O)[O-])c3)cs2)cc1 | 73* | 10 | 28 | 19 | -3
CCOc1cc(/C=C2\COc3ccccc3C2=O)cc(Br)c1OCC(=O)N(C)C | -1 | 42 | 57* | 25 | 35
COc1ccc2sc(-c3ccc(S(C)(=O)=O)cc3)c(C#CCO)c2c1 | 57* | -10 | -38 | 28 | -18
COc1cccc(/C=N/NC(=O)c2ccc(-c3ccccc3)cc2)c1O | x | 68* | 16 | 53 | 45
C[C@H](CO)N1C[C@H](C)[C@H](CN(C)C(=O)Nc2ccc(F)cc2)OCCCC[C@H](C)Oc2ccc(NC(=O)C3CCCCC3)cc2C1=O | 83* | x | x | x | x
C=C(C(=O)c1ccccc1)C(NC(C)(C)C)c1ccccc1 (stereo unspecified) | 101* | 57 | 60* | 73* | 56
CCOc1ccc(-n2c(-c3ccc(OC)cc3)c[n+]3c2CCCCC3)cc1 | 14 | 46 | -5 | 84* | 30
CC(=O)N(/N=C1\Sc2ccccc2C1=O)c1ccc(C)cc1C | x | 64* | 26 | 63 | 54
CC1=C(C(=O)OCc2ccc3c(c2)OCO3)C(c2ccccc2)NC(=O)N1 (stereo unspecified) | 33 | 70* | 54* | 47 | 71*
CN(C)c1ccc(C(=O)OCc2ccccc2)cc1 | x | -23 | -59 | -38 | -33
CCOc1cc(/C=C2\CN(CC)C/C(=C\c3ccc(O)c(OCC)c3)C2=O)ccc1O | 69* | 43 | 10 | 46 | 51
Cc1cnc(NC(=O)CCNC(=O)c2ccccc2Cl)s1 | 0 | 2 | -40 | -13 | -5
CCCNC(=O)N1CC2(CCN(S(=O)(=O)c3cccc(OC)c3)CC2)c2c(n(C)c3cc(OC)ccc23)[C@@H]1CO | 3 | x | x | x | x
O=c1cc(-c2cccc(F)c2)oc2ccccc12 | -37 | -29 | -60 | -36 | 2
CO[C@@H]1CN(C)C(=O)c2ccc(NC(=O)CC(F)(F)F)cc2OC[C@@H](C)N(S(=O)(=O)c2cn(C)cn2)C[C@@H]1C | -7 | x | x | x | x
